Here are results for 14 molecules from PubChem BioAssay (NCI).

Test systems include EKVX NSCLC; SN12C renal; UO-31 renal; TK-10 renal; ACHN renal; CAKI-1 renal; A498 renal; CCRF-CEM leukemia; MOLT-4 leukemia; SR leukemia.
Holding throughout (experiment): NCI-60 one-dose screen, 48 h (100 = growth as untreated, 0 = no growth, -100 = all killed)
Holding throughout (conditions): 10 µM

SMILES strings stand for the structures. About 83,000 compounds went through this panel and 20% of them were active in at least one assay; those are over-represented in the sample as a whole.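 Negative percent growth values reflect cell death: -40 means 40% of the cells present at the start died, and -100 means all died.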 A number with no mark means an inactive call. The source made the active and inactive calls. Rule for the calls: active = growth percent below 10; inactive = the rest.

Turning to `CCCCCCCCCCCCCCCCCCOCC(COCCOCC[N+]1(CCCCCC(=O)[O-])CCCC1)Oc1ncccn1` (stereo not given), the growth is 63.4% with EKVX NSCLC; 46.6% in the assay on SN12C renal; 98.7% in the assay on UO-31 renal; 7.83% (active) in the assay on TK-10 renal; 69.2% with ACHN renal; 93.5% in the assay with CAKI-1 renal. Also, the growth is 73.7% in the assay with A498 renal, 32.3% in the assay on CCRF-CEM leukemia, 32.5% with MOLT-4 leukemia and 29.9% with SR leukemia.

Regarding `N=C1c2nc3n(c2C(=O)c2nc4n(c21)CCCC4)CCCC3`, the growth was 95.6% in the assay with EKVX NSCLC; -86.1% (active) in the assay with SN12C renal; 46.9% in the assay on UO-31 renal; 128% in the assay with TK-10 renal; 69.4% with ACHN renal; 88.8% in the assay with CAKI-1 renal. Also, the growth in the assay with A498 renal was 52.1%; in the assay on CCRF-CEM leukemia, 92.9%; with MOLT-4 leukemia, 85.4%; in the assay on SR leukemia it was 69.5%.

On to `O=C(Nc1ccncc1)C(=O)c1cn(S(=O)(=O)c2cccc(Cl)c2)c2ccccc12`, for which the growth was 52.3% in the assay with EKVX NSCLC; 75.5% in the assay with SN12C renal; 57.7% in the assay with UO-31 renal; 87.6% in the assay on TK-10 renal; 82.8% in the assay with ACHN renal; 63.8% with CAKI-1 renal. Also, the growth was 69.4% in the assay with A498 renal, 72.4% in the assay with CCRF-CEM leukemia, 53.1% in the assay with MOLT-4 leukemia and 12% in the assay with SR leukemia.

With `Cc1occc1-c1nnc(SCC(=O)c2ccc(NC(=O)CC(C)C)cc2)o1`, the growth with EKVX NSCLC is 103%; with SN12C renal it was 107%; with UO-31 renal it was 93.7%; in the assay with TK-10 renal it was 123%; with ACHN renal, 109%; in the assay on CAKI-1 renal, 84.1%. Moreover, the growth was 118% with A498 renal, 93.4% with CCRF-CEM leukemia, 100% with MOLT-4 leukemia and 7.85% (active) in the assay with SR leukemia.

As to `Nc1ccn(C2CC(O)C(CO)O2)c(=O)n1` (stereo not given), the growth is 102% in the assay with EKVX NSCLC; 108% in the assay with SN12C renal; 96.4% with UO-31 renal; 148% in the assay with TK-10 renal; 104% with ACHN renal; 99.4% in the assay with CAKI-1 renal. For the same molecule, the growth in the assay with A498 renal was 124%; in the assay with CCRF-CEM leukemia, 116%; in the assay with MOLT-4 leukemia, 104%; with SR leukemia, 92.7%.

`Oc1[nH]c2cc(Cl)ccc2c1/C=c1/ccc2c(c1)N=C(c1cc(F)cc(F)c1)N=2`: the growth with EKVX NSCLC is 57.2%; in the assay on SN12C renal, 64%; in the assay on UO-31 renal it was 43.3%; with TK-10 renal, 58.8%; with ACHN renal, 46.3%; in the assay with CAKI-1 renal it was 17.1%. Moreover, the growth in the assay with A498 renal was 0.502% (active); in the assay with CCRF-CEM leukemia, 9.33% (active); in the assay with MOLT-4 leukemia, 8.56% (active); in the assay on SR leukemia it was 11.4%.

Turning to `Fc1ccc(-c2nnc(-c3c(-c4ccc(F)cc4)nc4ccccn34)o2)cc1`, the growth is 95.3% with EKVX NSCLC; 77.2% in the assay with SN12C renal; 83.8% with UO-31 renal; 102% in the assay on TK-10 renal; 83.2% in the assay with ACHN renal; 91.1% in the assay with CAKI-1 renal. For the same molecule, the growth with A498 renal is 62%; in the assay on CCRF-CEM leukemia, 95.4%; in the assay on MOLT-4 leukemia, 100%; in the assay on SR leukemia, 47.3%.

`CCCCCCCCN(CCCCCCCC)CCCCCCCCCN1CCCc2cc(OC)ccc21`: the growth was 81.5% in the assay on EKVX NSCLC; 82.7% in the assay on SN12C renal; 80.4% in the assay with UO-31 renal; 117% in the assay with TK-10 renal; 96.5% in the assay on ACHN renal; 99.3% with CAKI-1 renal. The growth is 96% in the assay with A498 renal, 85.8% with CCRF-CEM leukemia, 85.8% in the assay with MOLT-4 leukemia and 77.5% with SR leukemia.

As to `CCCCCCCCCCCC[n+]1ccc(C(N)=O)cc1`, the growth in the assay on EKVX NSCLC was 22.2%; in the assay on SN12C renal it was 12.3%; in the assay on UO-31 renal, 64.4%; in the assay on TK-10 renal, -28% (active); in the assay with ACHN renal, 87.5%; with CAKI-1 renal, 41.1%. Moreover, the growth in the assay with A498 renal was 78.9%; in the assay with CCRF-CEM leukemia, 13%; in the assay on MOLT-4 leukemia, 13.6%; in the assay with SR leukemia it was 14.5%.

Take `O=C(Nc1cccc(Br)c1)c1cc(=O)[nH]c2ccccc12`: the growth was 87.1% with EKVX NSCLC; 99.7% in the assay with SN12C renal; 97.9% in the assay with UO-31 renal; 109% in the assay with TK-10 renal; 98.5% in the assay with ACHN renal; 76.6% with CAKI-1 renal. Moreover, the growth in the assay with A498 renal is 111%; in the assay with CCRF-CEM leukemia, 84.9%; in the assay on MOLT-4 leukemia, 96.1%; in the assay on SR leukemia it was 81%.

Consider `COc1ccc2c(c1)N(CCO)C1=C(C(=O)OC1)C2c1cc(OC)c(OC)c(OC)c1` (stereo not given), for which the growth in the assay with EKVX NSCLC is 40.3%; in the assay on SN12C renal, 26%; in the assay on UO-31 renal it was 15.2%; in the assay on TK-10 renal, 66%; in the assay with ACHN renal, 32.8%; in the assay on CAKI-1 renal, 6.97% (active). The growth was -12.2% (active) in the assay on A498 renal, 11.6% with CCRF-CEM leukemia, 19.3% in the assay with MOLT-4 leukemia and 23.5% in the assay with SR leukemia.

With `COc1ccc(-c2nc3ncccn3c2-c2nnc(-c3ccc(F)cc3)o2)cc1`, the growth with EKVX NSCLC was 96%; in the assay on SN12C renal, 91%; in the assay with UO-31 renal it was 79.2%; in the assay with TK-10 renal, 113%; with ACHN renal it was 97.6%; in the assay with CAKI-1 renal, 100%. The growth was 81% with A498 renal, 94.4% in the assay with CCRF-CEM leukemia, 97.1% with MOLT-4 leukemia and 108% with SR leukemia.

Regarding `O=[N+]([O-])c1ccc(Oc2cccnc2)c([N+](=O)[O-])c1`, the growth with EKVX NSCLC is 93.9%; with SN12C renal, 97%; in the assay on UO-31 renal it was 58.3%; in the assay on TK-10 renal, 67.5%; with ACHN renal it was 72.4%; in the assay on CAKI-1 renal it was -9.25% (active). The growth is 89.3% with A498 renal, 20.1% with CCRF-CEM leukemia, 76.4% in the assay with MOLT-4 leukemia and 21.1% with SR leukemia.

Consider `COc1ccc(/C=C/C(=O)Nc2ccc(-c3nc4ccc(OC)cc4s3)cc2)cc1`, for which the growth with EKVX NSCLC is 100%; in the assay with SN12C renal, 103%; with UO-31 renal, 85.2%; in the assay with TK-10 renal it was 109%; in the assay with ACHN renal, 114%; in the assay on CAKI-1 renal, 104%. Further, the growth in the assay with A498 renal is 97.8%; in the assay on CCRF-CEM leukemia, 98.3%; with MOLT-4 leukemia, 81.6%; in the assay with SR leukemia, 86.7%.
